Inconclusive results are not listed. A call without a number means that no potency is given here. A number with no mark means an inactive call. Calls of active or inactive are those of the source. Calls follow the shape of the full dose curve.
These compounds were tested against Beta-2 adrenergic receptor (Homo sapiens) (UniProt P07550) (assay: Adrenergic beta2 receptor (ADRB2) small molecule antagonists, cell-based qHTS assay (AID 1963592; also: nearly all actives have a fitted effect of over 50% in size)). Details: CHO-ADRB2 cells, isoproterenol-stimulated cAMP HTRF ratio, 0.5 h; series mostly up to 92.4 µM.
Chain of Beta-2 adrenergic receptor (Homo sapiens) (P07550 whole entry, looked up): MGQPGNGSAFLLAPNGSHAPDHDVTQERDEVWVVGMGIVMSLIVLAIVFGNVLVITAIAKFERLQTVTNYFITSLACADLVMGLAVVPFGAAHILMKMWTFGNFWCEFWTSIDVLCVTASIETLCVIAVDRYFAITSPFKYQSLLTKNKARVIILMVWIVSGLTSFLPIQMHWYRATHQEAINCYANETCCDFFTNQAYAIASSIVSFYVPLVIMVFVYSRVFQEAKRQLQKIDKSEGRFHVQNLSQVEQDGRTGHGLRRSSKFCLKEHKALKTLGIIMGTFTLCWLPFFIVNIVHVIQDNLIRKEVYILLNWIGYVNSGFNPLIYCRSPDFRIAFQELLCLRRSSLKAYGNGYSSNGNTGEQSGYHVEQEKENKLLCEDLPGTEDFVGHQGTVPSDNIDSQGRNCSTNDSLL
Description: U.S. Tox21 Program National Center for Advancing Translational Sciences [NCATS] Division of Preclinical Innovation [DPI] U.S. Environmental Protection Agency [EPA] National Institutes of Environmental Health Sciences [NIEHS] National Toxicology Program [NTP] U.S. Food and Drug Administration [FDA] Tox21 Assay Overview: Beta adrenergic receptors (Beta-ARs) belong to the G-protein coupled receptor (GPCR) superfamily, includes three subtypes - beta1, beta2, and beta3. Beta1-AR is the predominant receptor subtype expressed in the heart, and beta2-AR is expressed in the kidney, lung, blood vessel and in the heart, and beta3 is found in the adipocytes. Beta1 and 2 ARs couple to Gs protein and elevate cyclic adenosine mono phosphate (cAMP), which activates protein kinase A and leads to the downstream signaling responsible for the physiological actions. Beta-AR agonists or antagonists are the most prescribed therapeutic agents for heart failure and asthma, and these were one of the first target receptors for the rational drug design. Tox21 10K compound library was screened using the cAMP-Gs dynamic assay (Cisbio Bioassays, Shelton, CT) to identify agonists/antagonists of the Gs-coupled human adrenergic, beta2 receptor (ADRB2) in the CHO-ADRB2 cell line (Codex BioSolutions, Inc. Gaithersburg, MD), which stably over-expresses ADRB2. The principle of cAMP-Gs dynamic assay is based on HTRF technology, which facilitates the fluorescence resonance energy transfer (FRET) between donor Europium cryptate and acceptor d2-labeled cAMP. The cAMP generated within cells competes with the red acceptor, d2-labled cAMP, for binding to the monoclonal anti-cAMP-cryptate (Europium donor). An increase in intracellular cAMP leads to the disruption of FRET signal, and the signal is inversely proportional to the cAMP concentration. Propranolol HCl (Sigma-Aldrich, St. Louis, MO) was used as a positive control in the screening.
Tox21 Assay Protocol Summary: CHO-ADRB2 cells were dispensed at 1,000/well in 4uL assay medium into white/solid 1536-well plates (Greiner Bio-One North America Inc., Monroe, NC) using a Multidrop Combi dispenser (ThermoFisher Scientific, Waltham, MA). The assay plates were incubated at 37C and 5% CO2 for an overnight (18-20hr). Then positive control and test compounds dissolved in DMSO were transferred to the assay plates at 23nL using a Pintool station (Wako, San Diego, CA). Following the compound and positive control transfer, 1uL agonist-stimulation mix containing 1nM Isoproterenol HCl, 100uM IBMX and 25uM Ro-20-1724 was added to each well of the assay plates using BioRAPTR Flying Reagent Dispenser (FRD, Beckman Coulter, Brea, CA). The assay plates were incubated at room temperature for 0.5hr. Then 2.5ul each d2-labled cAMP and anti-cAMP-cryptate solutions were added separately to each well of the assay plates using an FRD and the assay plates were incubated at room temperature for 1hr. The fluorescence signal was measured at two different wavelengths (665nm and 615nm) using an Envision plate reader (Perkin Elmer, Shelton, CT). Data were expressed as the ratio of 665 nm/615 nm.
For `CCC(C)C(C)=O` (stereo not given), the Potency was “inactive”.
In the case of `Cc1ccc(C(N)=O)cc1N`, the Potency is reported as “inactive”.
For `CCN(CC)CCCN(c1ccccc1)C1Cc2ccccc2C1`, the Potency was 0.106 µM (active).
In the case of `CN1CCN2c3ccccc3Cc3ccccc3C2C1` (stereo not given), the Potency is reported as “inactive”.
For `CCCCN1C(=O)[C@@H]([C@H](O)C2CCCCC2)NC(=O)C12CCN(Cc1ccc(Oc3ccc(C(=O)O)cc3)cc1)CC2`, the Potency was “inactive”.
`CCCCCCCCCCCCCCCCCBr` gave an activity change, negative = inhibition of 0.719% [at 19 µM].
With `CCCCCC/C=C\CCCCCCCC(=O)O` the Potency was “inactive”.
With `C=CCCCCCC` the Potency was “inactive”.
For `CN(C)[C@@H](CCOc1cccc2ccccc12)c1ccccc1`, the Potency was “inactive”.
`c1ccc(C(O[C@@H]2CCCN(CCc3ccc4c(c3)OCO4)C2)c2ccccc2)cc1` was tested, and the Potency was 48.6 µM (active).
In the case of `C=CC(=O)OCCOc1ccccc1`, the Potency is reported as “inactive”.
For `Cc1cc(O)ccc1O`, the Potency was “inactive”.
In the case of `N#CCCCC(C#N)CCC#N` (stereo not given), the Potency is reported as “inactive”.
`CC/C=C1/OC(=O)c2ccccc21` was tested, and the Potency was “inactive”.
`c1ccc(OCc2ccc(CCCN3CCOCC3)cc2)cc1` was tested, and the Potency was “inactive”.
`Cc1c(C)c2c(c(C)c1OC(=O)c1cccnc1)CC[C@@](C)(CCC[C@H](C)CCC[C@H](C)CCCC(C)C)O2` was tested, and the Potency was “inactive”.
`O=CN(CCO)CCO` was tested, and the Potency was “inactive”.
With `CCCC/C=C/CCCCO` the Potency was “inactive”.
With `CC(COc1ccc(C(C)(C)C)cc1)OS(=O)OCCCl` (stereo not given) the Potency was “inactive”.
`O=C(O)c1ccccc1Nc1cc(Cl)ccc1C(=O)O` showed an activity change, negative = inhibition of 5.54% [at 19 µM].
`Brc1cc(Br)c(Oc2cc(Br)c(Br)cc2Br)cc1Br` was tested, and the Potency was “inactive”.
`CC(O)CN` (stereo not given) was tested, and the Potency was “inactive”.
In the case of `Cc1nc(Nc2ncc(C(=O)Nc3c(C)cccc3Cl)s2)cc(N2CCN(CCO)CC2)n1`, the Potency is reported as “inactive”.
With `NC(=O)Nc1nc2ccccc2[nH]1` the Potency was “inactive”.
For `NCCNC(=O)c1ccc(Cl)cn1`, the Potency was “inactive”.
`Cc1nc2sccn2c(=O)c1CCN1CCC(=C(c2ccc(F)cc2)c2ccc(F)cc2)CC1` was tested, and the Potency was “inactive”.
For `C=C(C)C(=O)OCCOc1ccccc1`, the Potency was “inactive”.
In the case of `O=C[C@@H](O)[C@H](O)[C@H](O)CO`, the Potency is reported as “inactive”.
In the case of `CCCCCCCC/C=C/CCCCCCCC1=NCCN1CCO`, the Potency is reported as “inactive”.
In the case of `Cc1cc(C(C#N)c2ccc(Cl)cc2)c(Cl)cc1NC(=O)c1cc(I)cc(I)c1O` (stereo not given), the Potency is reported as “inactive”.
In the case of `CN(C)CCN(C)CCO`, the Potency is reported as “inactive”.
`CCCCCCCCCCCC(=O)OCC` was tested, and the Potency was “inactive”.
For `O=[N+]([O-])C1(Br)COCOC1`, the Potency was “inactive”.
For `O=C1CCc2cc(OCCCCc3nnnn3C3CCCCC3)ccc2N1`, the Potency was “inactive”.
For `Cc1ccc(Nc2nccc(N(C)c3ccc4c(C)n(C)nc4c3)n2)cc1S(N)(=O)=O`, the Potency was 26.6 µM (active).
For `NC(Cc1c[nH]c2ccccc12)C(=O)O` (stereo not given), the Potency was “inactive”.
For `N#CCCOCCC#N`, the Potency was “inactive”.
In the case of `CS(=O)(=O)CCNCc1ccc(-c2ccc3ncnc(Nc4ccc(OCc5cccc(F)c5)c(Cl)c4)c3c2)o1`, the Potency is reported as “inactive”.
For `C[C@H](CCC(=O)O)[C@H]1CC[C@H]2[C@@H]3[C@H](O)C[C@@H]4C[C@H](O)CC[C@]4(C)[C@H]3CC[C@]12C`, the Potency was “inactive”.
For `CC1=CC(=O)CCC1`, the Potency was “inactive”.
Potency is read from the fitted curve at half-maximal effect.
